A selection: hits, their analogues and other compounds. The true share with any hit is near 2.3%.
M1 ag parental – counter-screen for M1 agonists: effect in parental CHO-K1 cells. Fluo-8 calcium fluorescence; scaled to maximal ATP response, vehicle zero. activation, % at 3 µM. 360,000 compounds, 0.48% hits. AID 602248, 2012; in the data active means activation above about 15%;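 further: untransfected CHO-K1 host cells lacking M1 receptor as counterscreen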
CHO-K1 Ca antag – nonselective inhibitor or artifact in parental CHO-K1 cells; ATP-induced calcium, Fluo-8 fluorescence; inhibition, % at 3 µM; 360,000 compounds, 0.6% hits;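 active means inhibition above a per-plate cutoff, the plate's mean sample inhibition plus 3 SD, cut at about 24% in these data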;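 further: 0% = DMSO plus EC80 ATP and 100% = DMSO alone without ATP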
CHRM1 antagonist – human M1 muscarinic receptor antagonists, primary screen, CHO-K1 cells, Fluo-8 calcium fluorescence, 1536-well; inhibition, % at 3 µM; CHO-K1 hM1, ACh EC80 antagonist; 360,000 compounds, 1.3% hits; Muscarinic acetylcholine receptor M1 (Homo sapiens), P11229;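 active means percent inhibition above its own plate's cutoff, namely the mean of that plate's compound wells plus 3 SD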;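 further: peak over basal fluorescence ratio during 140 s after agonist addition; 0% = ACh EC80 plus DMSO and 100% = DMSO alone without agonist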
Target sequence (P11229 whole entry, looked up): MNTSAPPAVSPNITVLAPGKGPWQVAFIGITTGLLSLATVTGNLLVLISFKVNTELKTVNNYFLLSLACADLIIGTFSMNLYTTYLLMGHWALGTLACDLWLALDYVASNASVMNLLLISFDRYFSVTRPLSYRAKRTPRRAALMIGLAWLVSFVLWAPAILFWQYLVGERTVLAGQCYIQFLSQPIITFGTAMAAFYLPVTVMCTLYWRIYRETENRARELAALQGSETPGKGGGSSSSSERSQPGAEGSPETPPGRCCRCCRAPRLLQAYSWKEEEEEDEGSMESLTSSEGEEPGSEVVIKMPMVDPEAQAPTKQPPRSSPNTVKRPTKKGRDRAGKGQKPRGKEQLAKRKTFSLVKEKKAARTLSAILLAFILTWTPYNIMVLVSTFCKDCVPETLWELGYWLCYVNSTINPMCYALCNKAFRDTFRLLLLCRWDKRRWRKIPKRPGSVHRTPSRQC
M1 PAM parental – nonselective calcium activators in parental CHO-K1 cells, primary screen, counter-screen for M1 PAM project, cell-based, Fluo-8 calcium fluorescence, full deck, 1536-well; ATP EC20; 0% at ATP EC20, 100% at ATP max; activation, % at 3 µM; 360,000 compounds, 0.02% hits; AID 602247, 2012;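 active means activation above the run cutoff, the mean activation of all test compounds plus 3 SD, cut at about 40% in these data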;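 further: peak over basal fluorescence ratio in a 140 s read after ATP addition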
CHRM1 PAM – human M1 muscarinic receptor positive allosteric modulators, primary screen, CHO-K1 cells, Fluo-8 calcium fluorescence, 1536-well; Muscarinic acetylcholine receptor M1 (Homo sapiens), P11229; CHO-K1 hM1, ACh EC20; 0% = ACh EC20, 100% = maximal ACh; activation, % at 3 µM; 360,000 compounds, 0.088% hits; AID 588819, 2011; in the data active means activation above about 19%, passing the limit was not always enough
CHRM1 agonist – human M1 muscarinic receptor agonists, primary screen, Fluo-8 calcium fluorescence, CHO-K1 cells, HTS. Muscarinic acetylcholine receptor M1 (Homo sapiens), P11229. CHO-K1 hM1, agonist mode; 0% DMSO, 100% acetylcholine EC100. activation, % at 3 µM. 360,000 compounds, 0.33% hits. AID 588814, 2011;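 active means activation above the run's mean compound activation plus 3 SD, cut at about 16% in these data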;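 further: peak over basal fluorescence ratio within a 140 s kinetic read after compound addition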
Active calls of the source: *.

SMILES | M1 ag parental | CHO-K1 Ca antag | CHRM1 antagonist | M1 PAM parental | CHRM1 PAM | CHRM1 agonist
CC1(C)NC(=O)N(CC(=O)OCC(=O)NC(=O)c2ccccc2)C1=O | 2.8 | -0.2 | -4.8 | 11.4 | 5.2 | -2.0
C=CC[n+]1c(/C=C2\C=Cc3cc(C)ccc3N2CC)ccc2ccccc21 | 16.0* | 38.1* | 53.8* | -6.8 | -14.4 | 2.6
COc1cc(/C=C2\SC(=S)N(NS(=O)(=O)c3ccccc3)C2=O)ccc1O | 15.9* | -1.1 | 1.0 | -7.0 | -1.8 | 8.9
COC(=O)c1ccc(OC)c(CSc2nnc(COc3ccccc3)o2)c1 | 0.9 | -11.6 | -0.6 | 19.0 | -4.3 | -6.8
CCCC(=O)N1CCCC1(C)C(=O)N(C)Cc1cccc2ccccc12 (stereo not given) | -0.2 | -0.8 | -1.7 | 7.9 | -2.0 | -2.1
CC(C)(C)C(=O)/C=c1\[nH]c(=O)/c(=C\c2ccc(C#N)cc2)s1 | 0.4 | 25.3* | -15.2 | -7.5 | 12.3 | 0.5
CC1CCC(C(C)C)C(OC(=O)Cn2c(-c3ccc(Br)cc3)[n+](C)c3ccccc32)C1 (stereo not given) | 2.6 | 6.5 | 23.0* | 19.8 | -29.0 | -15.8
O=C(CSC1=NS(=O)(=O)c2cc(Cl)ccc2N1)NCc1ccc(F)cc1 | -0.1 | 29.7* | 4.7 | -11.4 | -1.5 | -2.9
CCC(C)c1ccc(NC(=O)COC(=O)c2nc3nccc(C)n3n2)cc1 (stereo not given) | 0.0 | -6.4 | -12.1 | 10.9 | 7.4 | -3.3
CC[N+](C)(CC)CCOC(=O)C(O)(c1ccccc1)C1CCCCC1 (stereo not given) | 0.0 | -0.2 | 97.6* | 9.3 | -25.6 | -6.9
COc1c(C)cc(C(=O)C2CCCN(Cc3ccc(Oc4ncccn4)cc3)C2)cc1C (stereo not given) | 6.4 | 3.9 | 35.2* | 11.4 | -18.7 | -1.2
CC(=O)Nc1cccc(-c2ccnc3c2CC(C(=O)NCCc2ccccc2)O3)c1 (stereo not given) | 7.2 | -2.6 | -7.9 | 13.1 | 2.1 | 6.7
COCCNC(=O)CN1C(=O)NC2(CCCc3ccccc32)C1=O (stereo not given) | 0.5 | 1.5 | 67.1* | 13.2 | 3.7 | -0.1
CCN(CC)CCOC(=O)C(Cc1cccc2ccccc12)CC1CCCO1 (stereo not given) | 0.9 | -0.8 | 45.4* | -8.0 | -25.0 | -9.4
Cc1cc(O)ccc1NC(=O)CCN1C(=O)c2ccc([N+](=O)[O-])cc2C1=O | 0.6 | -4.7 | 2.2 | 12.0 | 28.5* | -3.3
Cn1c(=O)c2c(nc(SCCN3CCCCC3)n2Cc2ccc(Cl)cc2)n(C)c1=O | 0.3 | -6.7 | 32.5* | 11.4 | -26.0 | -6.8
Cc1ccc(S(=O)(=O)N2CCOC2CNC(=O)C(=O)NCc2cccnc2)cc1 (stereo not given) | 1.6 | 35.9* | -3.2 | -9.9 | 2.5 | -6.5
COC(=O)Cc1ccc(OC(=O)CCS(=O)(=O)c2ccc(C)cc2)cc1 | 1.0 | -9.2 | -4.0 | 1.4 | 5.4 | -4.8
CC(C)C[C@H]1CNC(=S)N1CC1CCN(CC2CCC(C(C)(C)C)CC2)CC1 (stereo not given in full) | 0.9 | -6.5 | 76.0* | 8.8 | -30.6 | -10.2
O=C(Nc1c(F)cc(F)cc1Br)c1cc(-c2ccccc2)on1 | 0.1 | 0.0 | 3.8 | 2.8 | -2.3 | -3.8
Cn1cc(-c2csc(C(C)(O)c3cccnc3)n2)cn1 (stereo not given) | 0.0 | -7.7 | -12.1 | 16.3 | 7.8 | -1.7
Cc1onc(-c2ccccc2)c1C(O)c1ccc(F)cc1 (stereo not given) | 6.6 | 32.5* | 42.2* | -10.9 | -22.6 | -6.3
Cc1onc(-c2ccccc2)c1-c1nnc(CN2CCN(S(=O)(=O)c3ccccc3)CC2)o1 | 7.4 | -5.9 | 1.7 | -1.7 | 1.6 | -1.7
O=C(Nc1c(-c2ccc3c(c2)OCO3)[nH][nH]c1=O)c1ccc2c(c1)OCO2 | -0.2 | 1.7 | -6.9 | -5.5 | -2.3 | -2.5
CCC(C)NC(=O)C1(O)c2cc(Br)ccc2NC(=O)N1c1cccc(OC)c1 (stereo not given) | 0.9 | -7.0 | -10.7 | 14.1 | 4.8 | -3.2
COC(=O)c1ccccc1N1CCS(=O)(=O)CC1 | 1.1 | -3.9 | 10.7 | 10.1 | -3.1 | -2.4
